Shown are actives, neighbours in structure and some others; about 16% of the full set was active somewhere.
TDP1 inh = qHTS Assay for Inhibitors of Tyrosyl-DNA Phosphodiesterase (TDP1); Potency, µM (titrated, usually from 130 µM), for inactives: at the top dose activity change, negative = inhibition, actives largely listed as inhibitors; Tyrosyl-DNA phosphodiesterase 1 (Homo sapiens), Q9NUW8; recombinant TDP1, AlphaScreen DNA substrate cleavage; 350,000 compounds, 0.28% hits; also: potency is read from the fitted curve at half-maximal effect; % is scaled to controls: 0 for no effect and ±100 for the full control effect; nearly all actives have a fitted effect of over 40% in size
Target sequence (Q9NUW8 whole entry, looked up): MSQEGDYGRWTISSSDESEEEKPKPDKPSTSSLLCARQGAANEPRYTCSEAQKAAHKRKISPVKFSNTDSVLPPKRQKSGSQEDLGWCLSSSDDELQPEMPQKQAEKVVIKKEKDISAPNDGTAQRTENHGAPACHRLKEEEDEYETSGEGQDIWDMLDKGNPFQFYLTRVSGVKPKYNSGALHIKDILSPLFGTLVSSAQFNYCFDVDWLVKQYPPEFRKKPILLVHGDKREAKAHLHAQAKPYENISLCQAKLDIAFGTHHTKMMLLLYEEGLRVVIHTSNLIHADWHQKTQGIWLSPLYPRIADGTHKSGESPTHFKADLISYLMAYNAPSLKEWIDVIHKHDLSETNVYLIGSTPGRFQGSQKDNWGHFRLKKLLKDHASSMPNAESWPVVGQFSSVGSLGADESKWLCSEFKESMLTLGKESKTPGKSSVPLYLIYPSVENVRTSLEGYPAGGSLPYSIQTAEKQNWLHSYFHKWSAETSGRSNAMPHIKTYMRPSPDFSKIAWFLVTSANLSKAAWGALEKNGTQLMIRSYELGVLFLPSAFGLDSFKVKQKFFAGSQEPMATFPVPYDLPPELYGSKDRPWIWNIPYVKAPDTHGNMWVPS
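Recombinant human Tdp1 (E. coli-expressed, 1 nM final) preincubated with compounds 15 min at room temperature, then 5'-biotin/3'-phosphotyrosine-FITC DNA substrate (15 nM final) added for 5 min. AlphaScreen beads (10 ug/ml final) added 10 min; cleavage lowers signal.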
uPA generation = qHTS for Inhibitors of Cell Surface uPA Generation | cell surface uPA generation assay, qHTS | Potency, µM (highest dose often 38.3 µM), for inactives: top-dose activity change, negative = inhibition, actives largely listed as inhibitors | 330,000 compounds, 0.31% hits; active = well fitted inhibition curve with a large enough effect; inconclusive = small, poorly fitted or top-dose-only effect; inactive = no such curve, though single readings can be large or run the other way; tested in mouse RAW 264.7 cells; also: potency is read from the fitted curve at half-maximal effect; % is scaled to controls: 0 for no effect and ±100 for the full control effect; nearly all actives have a fitted effect of over 55% in size
TDP1 cell noCPT = qHTS for Inhibitors of human tyrosyl-DNA phosphodiesterase 1 (TDP1): qHTS in cells in absence of CPT; DT40 Tdp1-/- hTDP1 cells, no CPT, ATP luminescence, 48 h; Potency, µM (doses to about 46.2 µM), inactives show at the highest dose activity change, negative = growth inhibition, most hits filed as inhibitors; 420,000 compounds, 15% hits; AID 686978, 2013; also: potency is read from the fitted curve at half-maximal effect; % is scaled to controls: 0 for no effect and ±100 for the full control effect; nearly all actives have a fitted effect of over 55% in size
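Growth kinetics read by CellTiter-Glo luminescence after ≥48 hr at 37 °C. Cells: DT40 Tdp1-/- stably carrying human TDP1, 400 per well, compound exposure in the absence of CPT (DMSO vehicle).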
miR-21 act = qHTS Assay for Modulators of miRNAs and/orActivators of miR-21. 340,000 tested, under 10 active. Potency, µM (series often up to 38.3 µM), for inactives: at the highest dose activity change, positive = activation, hits mostly activators. HeLa miR-21 FLuc reporter, luciferase, 48 h;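 also: % of control where 0% means no effect; miR-21 action dims this reporter so a rising signal means less miR-21 action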
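HeLa cells endogenously expressing miR-21, stably carrying CMV-driven firefly luciferase with a downstream miR-21 binding site, 2000 cells/well. Titrations up to approximately 40 uM, 48 hours; luciferase luminescence read.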
TDP1 cell CPT = qHTS for Inhibitors of human tyrosyl-DNA phosphodiesterase 1 (TDP1): qHTS in cells in presence of CPT; chicken DT40 Tdp1-/-;hTDP1 cells + 20 nM CPT, ATP luminescence, 48 h; Potency, µM (series often up to 46.2 µM), for the others: at the highest dose activity change, negative = growth inhibition, hits mostly inhibitors; 420,000 compounds, 12% hits; AID 686979, 2013; also: potency is read from the fitted curve at half-maximal effect; % is scaled to controls: 0 for no effect and ±100 for the full control effect; nearly all actives have a fitted effect of over 55% in size
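Chicken DT40 Tdp1-/- cells stably complemented with human TDP1 were seeded at 400 cells/well in medium containing 20 nM camptothecin, exposed to pin-transferred compounds, and grown at 37 °C for at least 48 hr. Viability was read as ATP luminescence.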
An asterisk follows results filed as active; ? = inconclusive; . = not tested or not shown; ! = not confirmed by another sample; [ ] = another dose, or the depositor's remark. Unless noted, calls follow the shape of the dose curve; as a rule, active = well fitted curve in the direction sought with a large enough effect; inconclusive = small, poorly fitted or top-dose-only effect, or another doubt; inactive = no such curve, though single readings can be large; an effect the other way counts as inactive or inconclusive.

SMILES	TDP1 inh	uPA generation	TDP1 cell noCPT	miR-21 act	TDP1 cell CPT
O=C(NCc1ccccc1)c1ccc(CSc2nc3cccnc3n2Cc2ccccc2)cc1	9.9%	.	18.4µM*	17.0%	4.61µM*
Cc1cc(C(=O)OCC(=O)c2ccc(Cl)c([N+](=O)[O-])c2)c2cccc(C)c2n1	8.2%	2.1%	?	-4.7%	?
COc1ccccc1Cn1ccn(Cc2ccc(C)cc2)c(=O)c1=O	5.2%	.	?	16.4%	?
Cc1cc(C(=O)N/N=C/c2c3ccccc3cc3ccccc23)n[nH]1	5.6%	-1.7%	9.2µM*	18.0%	?
CCC(C)Sc1cccc(-c2nc3cnccn3c2NC2CCCCC2)c1 (centres undefined)	-8.5%	-29.7%	16.4µM*	.	20.6µM*
CCn1c2ccc(C)cc2c2nc3cc(C(=O)O)ccc3nc21	-9.7%	2.3%	?	-56.8%	-28.0%
COc1cccc(C(=O)Nc2cc(NC(=O)c3ccco3)ccc2OC)c1	6.8%	4.2%	?	1.3%	18.4µM*
Fc1ccccc1N1CCN(c2ncnc3c2nc2n3CCCCC2)CC1	2.5%	.	?	-1.6%	?
COc1ccc(C(=O)Nc2ccccc2C(=O)NCc2cccnc2)cc1	1.8%[56.1 µM]	7.08µM*	?	-1.0%	14.6µM*
CCc1nc2c(OCC(=O)C(C)(C)C)cccn2c1N(C)C(=O)CC(C)C	.	.	-25.6%	.	?
O=C(NCCS(=O)(=O)NCc1ccc(F)cc1)c1ccc2c(c1)OCO2	6.6%	7.3%	-8.6%	.	-20.6%
O=[N+]([O-])c1ccc2nonc2c1Nc1cccc(F)c1	.	-4.6%	4.9%	-11.3%	-27.2%
COc1ccc(OC)c(-c2noc(N3CCN(c4ccc(C(C)=O)cc4)CC3)n2)c1	5.0%	.	?	-4.7%	?
COCCn1nnnc1C(C(C)C)N(Cc1cccnc1)Cc1ccccc1Cl (centres undefined)	9.1%	2.9%	23.1µM*	-7.9%	?
CCOC(=O)N1CCN(C(=O)c2[nH]c(C(F)(F)F)nc2-c2ccccc2)CC1	.	.	16.4µM*	.	16.4µM*
CCOc1ccc(OCC)c(NC(=O)CN(c2ccc(OC)cc2)S(=O)(=O)c2c(C)noc2C)c1	5.3%	1.6%	?	9.0%	?
Cc1ccc(C(=O)O)cc1NC(=O)c1nsc2ccccc12	-7.6%	.	0.0%	-34.4%	7.5%
CCCn1c(=O)c(C(=O)NCc2ccc3c(c2)OCO3)c(O)c2ccccc21	.	10.3%	?	-5.3%	?
O=C(NCc1cccnc1)c1ccc(NC(=O)c2ccc([N+](=O)[O-])cc2)cc1	1.8%	-19.9%	9.2µM*	9.3%	13µM*
CCCOc1ccc(N2CC(C(=O)Nc3ccccc3C(=O)NCc3ccco3)CC2=O)cc1 (centres undefined)	7.7%	.	-27.8%	10.9%	?
CC(=O)Nc1ccc(Nc2nnc(-c3ccc(C)c(S(=O)(=O)NCCO)c3)c3ccccc23)cc1	7.0%	11.6%	2.7%	-6.4%	5.0%
CCCOc1ccc2cc(-c3ccccn3)c(=O)oc2c1	0.6%	-19.5%	16.4µM*	4.9%	?
CCOc1ccc(C2=Nn3c(nnc3-c3ccc(OC)cc3)SC2)cc1	1.0%	-12.8%	2.59µM*	15.9%	2.06µM*
CS(=O)(=O)N1CCC2(CCN(C(=O)Nc3cccc(F)c3)CC2)CC1	.	.	-25.8%	.	-5.8%
CN(Cc1ccc(OC(F)F)cc1)C(=O)c1cccc(S(=O)(=O)N2CCN(Cc3ccccc3)CC2)c1	.	-11.5%	8.2µM*	.	9.2µM*
SMILES	TDP1 inh	uPA generation	TDP1 cell noCPT	miR-21 act	TDP1 cell CPT
O=C(O)c1ccccc1-c1nc2ccccc2n1-c1ccccc1	-5.3%	-0.9%	6.8%	-2.3%	-4.0%
COc1ccccc1C(=O)Nc1ccc(C(=O)OCc2cc(=O)n3nc(C)sc3n2)cc1	3.8%	.	?	-0.7%	?
CCN(CC(=O)Nc1ccc(NC(C)=O)cc1)C(=O)CCCN1C(=O)c2ccccc2C1=O	-4.8%	5.5%	-6.5%	.	-19.5%
COc1cc(C2CC(=O)Nc3c2c(C)nn3-c2nc(C)cc(C)n2)cc(OC)c1O (centres undefined)	1.6%	.	-9.4%	-8.5%	-4.0%
COc1ccc(C(=O)NCC(=O)OCC(=O)NC(=O)c2ccc(C(C)(C)C)cc2)cc1OC	2.0%	3.3%	10.3%	.	-7.1%
CCc1nn2c(=O)cc(COC(=O)c3ccccc3NC(=O)COc3ccccc3C)nc2s1	-1.2%	.	5.17µM*	-18.3%	4.11µM*
CC(/C=C/c1ccco1)=N/NC(=O)OC(C)(C)C	5.3%	-17.0%	14.6µM*	-54.4%	?
Cc1ccc(-c2nc(CSc3nc4ccccc4c(=O)n3C)cs2)cc1	2.2%	1.7%	25.9µM*	-5.6%	18.4µM*
CCCCN(CCCC)C(=S)N/N=C/c1c(C)[nH]n(-c2ccccc2)c1=O	11.8%	1.9%	2.59µM*	10.4%	2.06µM*
COC(=O)c1cc(S(=O)(=O)NCCCc2ccco2)c[nH]1	2.6%	0.0%	-27.8%	-2.5%	?
Cc1ccc(C(=O)Oc2ccccc2C(=O)N2CCOCC2)cc1	5.0%	-15.3%	-14.9%	-3.2%	-3.1%
COc1cccc(NC(=O)CN(C)C(=O)c2cccc(S(=O)(=O)N3CCN(c4ccccc4)CC3)c2)c1	3.5%	-10.9%	-59.0%	18.3%	?
O=C(O)CC1Sc2ccccc2NC1=O (centres undefined)	6.8%	5.4%	-19.9%	-4.4%	-3.8%
Cn1nc(-c2ccccc2)c(CSc2ccccc2Cl)c1Cl	2.0%	-14.8%	10.3µM*	21.0%	?
CC(=O)c1cc(-c2ccc(F)cc2)n(CC(=O)NCc2cccs2)c1C	2.0%	4.3%	?	0.5%	?
O=C(NC1CCCCC1)C(c1ccncc1)N(Cc1ccc(F)cc1)C(=O)c1ccccn1 (centres undefined)	.	-13.1%	-8.1%	3.0%	11.3%
N#Cc1cccc(C(=O)OCc2cccc(S(=O)(=O)N3CCOCC3)c2)c1	-6.2%	9.5%	0.9%	.	3.9%

Assay outcomes (PubChem)
